# PubChem BioAssay (NCATS)
# Records with an inconclusive call do not appear. A call without a number means that no potency is given here. Active and inactive are the calls of the source. Unless noted, the call rests on the fitted dose curve; in most records, active means well fitted curve in the direction sought with a large enough effect; inconclusive means small, poorly fitted or top-dose-only effect, or another doubt; inactive means no such curve, though single readings can be large; an effect the other way counts as inactive or inconclusive.
# How the values were obtained:
# [1] = target: Cytochrome P450 3A4 (Homo sapiens) (UniProt P08684); experiment: qHTS Assay for Activators of Cytochrome P450 3A4 (AID 885); further: nearly all actives have a fitted effect of over 65% in size
# Outline: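 Steps: enzyme/substrate mix dispensed; compound added, 10 min RT; NADPH regeneration solution added, 60 min RT; luciferin detection buffer stops reaction; 20 min later luminescence measured.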
# [2] = Confirmation and Secondary Assay for Modulators of Hemoglobin Beta Chain Splicing at IVS2 654 locus (AID 910);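 further: HeLa cells stably carrying EGFP split by mutant beta-globin IVS2-654 intron; per-well total GFP intensity by laser scanning cytometry after 2-day treatment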
# Outline: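 Readout: per-well total peak green fluorescence (488 nm ex, 500–520 nm em) from objects 5–250 µm, reflecting correct splicing of an EGFP-654 reporter. Compounds were applied for 2 days at 37 °C to overnight-plated HeLa EGFP-654 cells; controls were DMSO and 500 nM IVS2-654 PNA.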
# [3] = Confirmation and Secondary Assay for Modulators of Hemoglobin Beta Chain Splicing at IVS2 705 locus (AID 930);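 further: HeLa cells stably expressing the EGFP-705 splicing reporter; GFP fluorescence per well restored by corrected splicing of the IVS2-705 intron in EGFP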
# Outline: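 Per-well GFP, captured at 1 x 8 µm resolution with 488 nm excitation, served as the read-out for HeLa EGFP-705 cells incubated 2 days with test compound versus DMSO.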
# [4] = qHTS Assay for Lipid Storage Modulators (AID 1519; calls by dose curve); conditions: Drosophila S3 cells, BODIPY lipid droplet/cell ratio, laser cytometry, cells loaded with oleic acid; for activity change, negative = inhibition: at 57.5 µM (top of the series)
# Outline: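 Cells seeded at 5,000 per well were treated with compounds over a concentration series and loaded with oleic acid (400 uM, as added). Lipid droplet fluorescence (488 nm excitation, 500-530 nm channel) was read by laser-scanning cytometry and normalized to 20 uM Triacsin C.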
# [5] = target: Ubiquitin carboxyl-terminal hydrolase 1 (Homo sapiens) (UniProt O94782); experiment: Inhibitors of USP1/UAF1: Pilot qHTS (AID 504865);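 further: rhodamine fluorescence freed from ubiquitin-rhodamine substrate followed over time; top concentration of the series differs between compounds; nearly all actives have a fitted effect of over 35% in size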
# Outline: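 USP1/UAF1 complex at 1 nM preincubated 15 min at room temperature with compound, then Ub-Rho substrate added at 150 nM final. Fluorescence (480/540 nm) read kinetically in 50 mM HEPES pH 7.8, 0.5 mM EDTA, 1 mM TCEP, 0.1 mg/ml BSA, 0.01% Tween-20.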
# [6] = target: Cytochrome P450 3A4 (Homo sapiens) (UniProt P08684); experiment: qHTS Assay for Inhibitors and Substrates of Cytochrome P450 3A4 (AID 884); further: nearly all actives have a fitted effect of over 50% in size
# Outline: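 20 nM human CYP3A4 with 25 uM Luciferin-PPXE (at KM) in 200 mM KPO4, preincubated 10 min with compound; NADPH regeneration started a 60 min RT reaction. Luciferin detected by luminescence, normalized to 57 uM ketoconazole as full inhibition.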
# [7] = measured here: cell count channel max response
# [8] = measured here: lipid channel max response
# Sequence of Cytochrome P450 3A4 (Homo sapiens) (P08684 whole entry, looked up): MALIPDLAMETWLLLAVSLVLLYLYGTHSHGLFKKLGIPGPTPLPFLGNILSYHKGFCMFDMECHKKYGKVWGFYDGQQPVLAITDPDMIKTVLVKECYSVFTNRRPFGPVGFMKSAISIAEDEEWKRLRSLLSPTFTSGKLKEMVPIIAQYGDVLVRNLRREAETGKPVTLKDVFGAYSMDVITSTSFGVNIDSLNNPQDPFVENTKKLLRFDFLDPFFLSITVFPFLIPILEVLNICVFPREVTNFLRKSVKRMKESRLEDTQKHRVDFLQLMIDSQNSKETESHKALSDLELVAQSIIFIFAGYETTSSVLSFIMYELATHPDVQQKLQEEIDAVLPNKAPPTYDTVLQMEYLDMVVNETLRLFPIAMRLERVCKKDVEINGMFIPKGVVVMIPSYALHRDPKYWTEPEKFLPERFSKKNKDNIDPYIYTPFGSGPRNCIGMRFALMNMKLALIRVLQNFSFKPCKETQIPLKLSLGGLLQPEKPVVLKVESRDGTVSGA
# Sequence of Ubiquitin carboxyl-terminal hydrolase 1 (Homo sapiens) (O94782 whole entry, looked up): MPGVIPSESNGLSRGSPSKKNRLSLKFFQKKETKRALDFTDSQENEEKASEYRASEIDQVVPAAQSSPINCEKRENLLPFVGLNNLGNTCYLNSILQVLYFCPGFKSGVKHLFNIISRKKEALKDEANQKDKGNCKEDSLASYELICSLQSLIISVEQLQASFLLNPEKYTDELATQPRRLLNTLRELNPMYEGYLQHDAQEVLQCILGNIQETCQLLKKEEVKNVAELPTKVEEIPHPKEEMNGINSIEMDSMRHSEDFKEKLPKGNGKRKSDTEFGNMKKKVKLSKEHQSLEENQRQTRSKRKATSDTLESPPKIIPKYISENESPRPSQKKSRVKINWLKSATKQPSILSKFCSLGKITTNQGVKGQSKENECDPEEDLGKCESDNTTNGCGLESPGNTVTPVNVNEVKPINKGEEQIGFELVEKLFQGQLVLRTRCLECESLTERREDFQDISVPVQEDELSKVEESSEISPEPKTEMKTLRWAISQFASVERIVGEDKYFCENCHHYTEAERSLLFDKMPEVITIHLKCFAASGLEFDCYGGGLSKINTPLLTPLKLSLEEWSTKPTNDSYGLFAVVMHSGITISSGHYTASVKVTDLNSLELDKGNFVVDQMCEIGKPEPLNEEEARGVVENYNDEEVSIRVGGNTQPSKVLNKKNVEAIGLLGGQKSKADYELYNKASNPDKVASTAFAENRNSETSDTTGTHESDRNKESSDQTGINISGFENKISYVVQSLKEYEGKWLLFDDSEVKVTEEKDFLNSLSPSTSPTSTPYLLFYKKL
SMILES,Potency [1],Potency [2],Potency [3],"activity change, negative = inhibition [4]","max response [4, 7] [%]","max response [4, 8] [%]",Potency [5],Potency [6]
C=CC(C1=CC(=O)C=CC1=O)c1ccccc1 (stereo not drawn),inactive,inactive,inactive,7.07% (inactive),8.2,16.8,inactive,–
C=C(C)C1Cc2c(ccc(C(=O)O)c2O)O1 (stereo not drawn),–,inactive,inactive,5.26% (inactive),17,23.8,inactive,inactive
O=c1c(O)c(-c2ccccc2)oc2cccc(O)c12,inactive,inactive,inactive,9.45% (inactive),9.77,18.2,inactive,–
CC1(C)CCC2(C(=O)O)CC[C@]3(C)C(=CCC4[C@]5(C)CCC(O)C(C)(C)C5C(O)C[C@]43C)C2C1 (stereo partly drawn),inactive,inactive,inactive,10.3% (inactive),9.57,24.8,inactive,–
CO[C@]12CC(COC(=O)c3cncc(Br)c3)CN(C)[C@@H]1Cc1cn(C)c3cccc2c13 (stereo partly drawn),inactive,inactive,inactive,10.2% (inactive),10.9,29,inactive,–
COc1c(O)cc2c(c1O)C1OC(CO)C(O)[C@H](O)[C@H]1OC2=O (stereo partly drawn),–,inactive,inactive,6.03% (inactive),7.39,14.2,inactive,inactive
CC(=O)O[C@@]1(C(C)=O)CCC2C3C=C(Cl)C4=CC(=O)C5CC5[C@@]4(C)C3CC[C@]21C (stereo partly drawn),–,inactive,inactive,2.54% (inactive),-3.69,0.864,inactive,inactive
C[C@@H]1CCC2[C@](C)(CO)C(O)CC[C@@]2(C)[C@@]12CC[C@](CO)(CCO)O2 (stereo partly drawn),inactive,inactive,inactive,5.37% (inactive),11.4,17.7,inactive,–
CC1O[C@@H](Oc2c(-c3ccc(O)c(O)c3)oc3cc(O)cc(O)c3c2=O)C(O)C(O)C1O (stereo partly drawn),–,inactive,inactive,10.2% (inactive),19.3,40.6,inactive,inactive
CC(=O)OC1CC[C@]2(C)C(=CCC3C4CCC(C(C)CCCC(C)C)[C@]4(C)CCC32)C1 (stereo partly drawn),–,inactive,inactive,5.26% (inactive),9.32,13.2,inactive,inactive
COc1ccc(CCC(=O)c2c(O)cc(OC3OC(CO)C(O)C(O)C3O[C@@H]3OC(C)C(O)C(O)C3O)cc2O)cc1O (stereo partly drawn),–,inactive,inactive,7.07% (inactive),3.74,14.6,inactive,inactive
CC(=O)Oc1c(C)cccc1C(=O)O,–,inactive,inactive,5.46% (inactive),15.6,23.9,inactive,inactive
O=C(/C=C/c1ccccc1)c1ccc(O)cc1,inactive,inactive,inactive,4.07% (inactive),-2.42,2.04,inactive,–
CC(=O)OC1CC2C(C)(C)C(O)C=C[C@@]2(C)C2CC[C@@]3(C)C(c4ccoc4)OC(=O)C4OC43[C@]12C (stereo partly drawn),inactive,inactive,inactive,8.59% (inactive),21.3,29.9,inactive,–
COC(=O)/C(=C1\OC(=O)C(c2ccccc2)C1=O)c1ccccc1 (stereo not drawn),inactive,inactive,inactive,5.87% (inactive),11.1,17.7,inactive,–
CC1(C)C(=O)C2C[C@]3(O)C4=CC(=O)OC(c5ccoc5)[C@]4(C)CCC3[C@](C)(C2=O)C1CC(=O)O (stereo partly drawn),inactive,inactive,inactive,3.73% (inactive),1.91,6.28,inactive,–
COc1ccc(C2CC(=O)c3ccc(OC)cc3O2)cc1 (stereo not drawn),inactive,inactive,inactive,10.2% (inactive),32.1,45.7,inactive,–
O=c1cc(-c2ccc(O)cc2)oc2cc(O)ccc12,inactive,inactive,inactive,10.6% (inactive),-4.61,5.18,inactive,–
CC(=O)OCC(=O)[C@@]12OC(C)(C)OC1CC1C3CC(F)C4=CC(=O)C=C[C@@]4(C)[C@@]3(F)C(O)C[C@]12C (stereo partly drawn),–,inactive,–,5.49% (inactive),3.91,12.9,inactive,–
COc1cc(-c2oc3cc(O)ccc3c(=O)c2O)ccc1O,inactive,inactive,inactive,-2.65% (inactive),-22.8,-26.5,inactive,–
